Our source for the outcome values is PubChem BioAssay AID651918 (Vanderbilt Specialized Chemistry Center, 2012).

SMILES strings stand for the structures. Calls of active or inactive are those of the source. No rule for the calls is given here.

The target of this test is Histone deacetylase 1 (Homo sapiens) (UniProt Q13547). Put plainly: recombinant HDAC1 deacetylase inhibitors – biochemical, HDAC isoform panel, selectivity assay for E-cadherin restoration project, profiling panel (AID 651918). To be noted: recombinant HDAC1, fluorogenic peptide substrate deacetylation; series mostly up to 10 µM.
Histone deacetylase 1 (Homo sapiens), sequence (Q13547 whole entry, looked up, canonical isoform): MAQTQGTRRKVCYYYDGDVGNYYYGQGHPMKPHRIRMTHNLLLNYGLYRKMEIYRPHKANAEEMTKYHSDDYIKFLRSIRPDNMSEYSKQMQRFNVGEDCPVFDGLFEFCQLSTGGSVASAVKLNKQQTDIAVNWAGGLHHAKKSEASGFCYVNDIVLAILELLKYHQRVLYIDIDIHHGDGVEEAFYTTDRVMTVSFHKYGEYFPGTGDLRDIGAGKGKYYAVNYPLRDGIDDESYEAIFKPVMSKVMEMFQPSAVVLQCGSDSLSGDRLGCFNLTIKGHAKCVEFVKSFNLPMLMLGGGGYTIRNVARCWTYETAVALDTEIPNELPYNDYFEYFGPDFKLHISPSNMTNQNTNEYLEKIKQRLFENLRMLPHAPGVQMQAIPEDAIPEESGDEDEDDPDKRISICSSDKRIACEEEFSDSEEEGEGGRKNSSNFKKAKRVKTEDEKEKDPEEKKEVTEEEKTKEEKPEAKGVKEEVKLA

For the compound `O=C(NCCCNC(=O)c1ccc[nH]c1=O)c1cc(-c2ccccc2)on1`, the outcome was inactive.
